Our source for the inhibition values is PubChem BioAssay AID2315 (National Center for Advancing Translational Sciences (NCATS), 2010).

For orientation: inhibition means the relative decrease from the control value, in per cent.

Structures are written as SMILES. Out of some 290,000 compounds screened, about 27,000 (9.3%) were called active. Rule as the data show it: active = inhibition mostly above about 28% (no sharp cut-off); inactive = mostly below about 43%. The full list was thinned out, with actives kept by preference.

This experiment is described as follows: A qHTS for Small Molecule Inhibitors of Shiga Toxin. Also: 0% is about no effect. As to conditions: Vero cells, Shiga toxin protein synthesis inhibition reporter; at 38.7 µM, active compounds read high. In general terms: qHTS replaces the single test concentration by a dilution series.
Regarding `O=C(Cn1c(COc2ccccc2)nc2ccccc21)Nc1cc(Cl)c(Cl)cc1Cl`, the inhibition was 3.93% (inactive). Turning to `CN(C(=O)CC1C(=O)NCCN1Cc1ccc(F)cc1Cl)C1CCCCC1` (stereo unspecified), the inhibition is -14.2% (inactive). Turning to `CNC(=O)c1csc(-c2ccccc2)n1`, the inhibition was 25.9% (inactive).

As to `COc1cc2c(cc1OC)C(/C=C/c1ccco1)=NCC2`, the inhibition was -7.71% (inactive). `COc1ccc(Cl)cc1NC(=O)c1cccc(N2C(=O)C3CC=CCC3C2=O)c1` (stereo unspecified): the inhibition is -4.45% (inactive). As for `Cc1ccccc1CNC(=O)CCC(=O)N1Cc2ccccc2Oc2ncccc21`, the inhibition is 13.6% (inactive). `CCc1ccc(CNC(=O)C2CCN(c3nnc(C)c4c(C)n(-c5ccc(C)cc5)nc34)CC2)cc1`: the inhibition was -5.47% (inactive). `CC1C(=O)Nc2ccccc2N1C(=O)c1c(F)cccc1F` (stereo unspecified): the inhibition was -5.2% (inactive). `NS(=O)(=O)c1ccc(Nc2nc(-c3ccccc3)cs2)cc1`: the inhibition is 17.7% (inactive). Take `CCN(C(=O)CN1C(=O)/C(=C/c2ccc(F)cc2)SC1=S)C1CCS(=O)(=O)C1` (stereo unspecified): the inhibition was -8.73% (inactive). As to `COc1cccc(-c2cc(C(=O)N/N=C/c3ccc(OC)c(COC(C)=O)c3)c3ccccc3n2)c1`, the inhibition was 13.2% (inactive). Take `Cc1ccccc1CSCCNC(=O)c1ccc(N(C)S(=O)(=O)c2ccccc2)cc1`: the inhibition is -13.5% (inactive). Regarding `CN1CCNC(=O)C1CC(=O)NCCC1=CCCCC1` (stereo unspecified), the inhibition is -5.56% (inactive). To `Cn1cc([N+](=O)[O-])c(C(=O)Nc2cnn(Cc3ccc(F)cc3)c2)n1` belongs 7.88% (inactive); to `COC(=O)c1sc2ncccc2c1OCc1ccc(Cl)cc1Cl`, 6.72% (inactive); to `CCc1ccc(N2CC(C(=O)Nc3ccc(S(=O)(=O)Nc4nccs4)cc3)CC2=O)cc1` (stereo unspecified), 16.7% (inactive). In the case of `CN1CCN(/N=C/c2ccc(-c3ccc([N+](=O)[O-])cc3)o2)CC1`, the inhibition is 46.8% (active). Take `O=C(Nc1ccccc1F)c1ccc(Cn2cc(Br)cn2)cc1`: the inhibition is 71.1% (active).

In the case of `CN(c1ccc(C(=O)N2CCc3ccccc3C2)cc1)S(C)(=O)=O`, the inhibition is 52.2% (active). For the compound `COc1ccc(-c2nonc2NC(=O)c2oc3ccc(F)cc3c2C)cc1OC`, the inhibition was -3.6% (inactive). As to `C/C(=N/NS(=O)(=O)c1ccccc1)c1ccc(NC(=O)C(F)(F)F)cc1`, the inhibition was -9.75% (inactive).

On to `COc1cc(CC(=O)N2CCC(n3nccc3NC(=O)C3CC3)CC2)cc(OC)c1OC`, for which the inhibition was -10.9% (inactive). The result for `COc1ccc(C2CC(c3ccc([N+](=O)[O-])cc3)=NN2C(C)=O)cc1` (stereo unspecified) reads 37.4% (active).

`COc1ccccc1C1C(C(N)=O)=C(C)Nc2nc(CCCO)nn21` (stereo unspecified): the inhibition is -12.2% (inactive). `CCOC(=O)c1sc(=NC(=O)c2ccc(Br)cc2)n(C)c1C`: the inhibition was -5.35% (inactive). For the compound `CC(C)C(=O)Nc1c2c(nn1-c1ccccc1)CSC2`, the inhibition was -0.685% (inactive). Take `CCn1c(/C=N/NC(=O)c2ccc(OC)cc2)nc2ccccc21`: the inhibition is 15% (inactive). Regarding `Cc1csc(=NC(=O)c2ccccc2)n1CCO`, the inhibition was -11% (inactive).

Take `COC(=O)c1cc(S(=O)(=O)NCC2CCN(Cc3ccc(Cl)cc3)CC2)cn1C`: the inhibition was -0.168% (inactive). As to `O=C(CCc1nnc2ccc(NCCCN3CCCC3=O)nn12)NCc1ccccc1Cl`, the inhibition is 20.3% (inactive). In the case of `Cc1ccc(F)c(NC(=O)CCc2ccccc2)c1`, the inhibition is 70.1% (active).

For the compound `Cn1c(=NC(=O)c2ccco2)sc2cccc(F)c21`, the inhibition is 102% (active).

For the compound `O=C(Cc1ccccc1Cl)N1CCOCC1`, the inhibition is -11.4% (inactive). Take `O=C(CN1CCN(c2ccc(F)cc2)CC1)Nc1ccccc1`: the inhibition is -6.95% (inactive). Regarding `COc1ccc(-c2nc3cc([N+](=O)[O-])ccc3o2)cc1OC`, the inhibition was 27.9% (inactive). Take `C=CCN1C(=O)C(Cc2cccc(Cl)c2)S/C1=N/N=C/c1ccco1` (stereo unspecified): the inhibition is -3.82% (inactive). With `COc1ccc(N2CC(C(=O)N[C@@H](C)C(=O)N3CCCCC3)CC2=O)cc1` (stereo partly specified), the inhibition is -4.4% (inactive). In the case of `COCCCNC(=O)[C@H]1N2C(=O)c3ccccc3C2SC1(C)C` (stereo partly specified), the inhibition was -3.4% (inactive).

In the case of `O=C(c1cccs1)C1C(c2ccc(Br)cc2)NC(=S)NC1(O)C(F)(F)F` (stereo unspecified), the inhibition was 69.1% (active).

For the compound `Cc1cc(C(=O)NC2CCCc3c2cnn3-c2cccc(C)c2C)c(C)o1` (stereo unspecified), the inhibition is 3.44% (inactive).

On to `CSc1nccc(NC(=O)c2ccc(C(C)(C)C)cc2)n1`, for which the inhibition was 71.6% (active). Turning to `Cc1nc2cc(NC(=O)NCc3ccccc3)ccc2o1`, the inhibition is 44.8% (active).

For the compound `CCOc1ccc(NC(=S)N2CCC(NC(=O)c3ccccc3)CC2)cc1`, the inhibition was -10.8% (inactive). Turning to `CCCCOC(=O)c1[nH]c(C)c(C(=O)OC)c1C`, the inhibition is 94.4% (active). For the compound `CNC(=S)N1N=C(c2ccccc2)CC1c1ccc(Br)cc1` (stereo unspecified), the inhibition is 34.3% (active).

In the case of `O=C(NC(=O)c1ccccc1)NC(=O)c1ccccc1`, the inhibition was -0.343% (inactive). With `Cc1nn2cc(-c3ccc(Cl)cc3)cnc2c1Br`, the inhibition was 38.8% (active). To `COc1ccc(OC)c(CNC(=O)Cn2nc(C)c3c(C)n(-c4ccc(C)cc4)nc3c2=O)c1` belongs 26.2% (inactive); to `O=C(O)CCCN1C(=O)c2ccccc2Sc2ncccc21`, -5.85% (inactive).

On to `CCCOC(=O)C1=C(C)NC2=C(C(=O)C(C(=O)OC)C(C)C2)C1c1ccc(N(C)C)cc1` (stereo unspecified), for which the inhibition is 16.2% (inactive). In the case of `O=C(/C=C/c1ccc(OCc2c(F)cccc2Cl)cc1)N1CCOCC1`, the inhibition was 54.8% (inactive). As for `O=C(O)C1CCC(CNS(=O)(=O)c2ccc(Br)cc2)CC1` (stereo unspecified), the inhibition is -6.36% (inactive).

For `COc1ccc(-n2ncc3c(N4CCc5ccccc54)ncnc32)cc1`, the inhibition was 105% (active).

Consider `S=C(NCc1ccco1)Nc1ccc2c(c1)OCCO2`, for which the inhibition is 69.3% (active). `Oc1ccc(-c2csc(Nc3cccnc3)n2)cc1`: the inhibition was 121% (active).

As to `c1ccc(-c2csc(N3CCc4ccccc4C3)n2)cc1`, the inhibition was 57.4% (inactive). Regarding `O=C(c1cc(COc2c(F)cccc2F)on1)N1CCSCC1`, the inhibition is 100% (active). `Cc1nc(N2CCCCC2)sc1C=O`: the inhibition is 17.8% (inactive). For the compound `CC(=O)Nc1ccc(NC(=O)C2CCCN(S(=O)(=O)c3ccc(Cl)cc3)C2)cc1` (stereo unspecified), the inhibition is -4.09% (inactive). As to `O=C(CN1CCN(c2ccccn2)CC1)Nc1ccc(Br)cc1`, the inhibition was -9.75% (inactive). For `CC(C)=N/N=C1/NC(=O)C(Cc2ccccc2)S1` (stereo unspecified), the inhibition was -7.41% (inactive).

With `COc1ccc(OC)c(NC(=O)c2cccc(S(=O)(=O)N3CCN(C(C)=O)CC3)c2)c1`, the inhibition was 1.91% (inactive). Regarding `O=C(Nc1ccccc1)c1ccccc1NC(=O)C(F)(F)F`, the inhibition was 52.8% (inactive). The result for `Cc1ccc(C2CCN(C(=S)Nc3cccc(Cl)c3)C2)cc1` (stereo unspecified) reads 47.7% (active). With `C/C(CC(=O)Nc1ccc(Cl)cc1)=N\NC(=O)C(=O)NCCO`, the inhibition was 12% (inactive).

`O=C(COc1ccc(S(=O)(=O)N2CCOCC2)cc1Cl)N1CCOCC1`: the inhibition is -5.97% (inactive). `CC(C)c1nnc(NC(=O)CCC(=O)N2CCN(c3cccc(Cl)c3)CC2)s1`: the inhibition is -4.62% (inactive). Consider `O=C(NC(=O)c1cc(OCC(F)(F)F)ccc1OCC(F)(F)F)Nc1ccccc1`, for which the inhibition is 27.7% (inactive). As to `COc1ccc(NC(=O)c2sc(N)nc2-c2ccccc2)cc1`, the inhibition is 9.77% (inactive). The result for `CCOC(=O)CNc1nc(Cl)nc(Nc2ccc(OC)cc2OC)n1` reads 26.8% (inactive); that for `Cc1ccccc1N1CC(C(=O)Nc2ccc3c(c2)OCO3)CC1=O` (stereo unspecified), 21.6% (inactive). For `O=C(NCCC1=CCCCC1)c1ccc(Cl)c([N+](=O)[O-])c1`, the inhibition was 78.7% (active).

With `CCOC(=O)c1c(NC(=O)CSc2nccc(=O)[nH]2)sc(C)c1C`, the inhibition is -11.1% (inactive).

Take `CCOC(=O)c1cc(C)nc(S(C)(=O)=O)c1C#N`: the inhibition is 47.2% (inactive). To `C=CCn1c(CNC(=O)c2ccco2)nnc1SCC(=O)c1ccc(OC)cc1` belongs -12.2% (inactive). To `O=C(Nc1nnc(SCc2ccccc2)s1)c1ccco1` belongs 55.6% (inactive); to `CC(=O)Nc1ccc(-c2csc(NC(=O)Nc3ccccc3)n2)cc1`, 42% (inactive). With `Cc1cc(OCC(=O)N2CCN(c3ncccn3)CC2)ccc1Cl`, the inhibition is -7.52% (inactive). As to `O=C(NCCc1ccccc1)C(=O)NCC1OCCN1S(=O)(=O)c1cccs1` (stereo unspecified), the inhibition was 15.4% (inactive). On to `CC(C)c1c(C(=O)N/N=C/c2ccccc2C(=O)O)nnn1-c1nonc1N`, for which the inhibition was 0.546% (inactive). The result for `COc1cccc(C(=O)N/N=C(\C)c2cccc(NC(=O)c3ccc(F)cc3)c2)c1OC` reads 77.4% (active); that for `CSc1ccc(NC(=O)/C=C/C(=O)O)cc1`, 18.3% (inactive). Turning to `COc1cc(OC)cc(-c2nnc(N(C)C(=O)c3ccncc3)s2)c1`, the inhibition was -6.02% (inactive). With `COC(=O)N/N=C/c1cn(CCCOc2ccc(C)cc2)c2ccccc12`, the inhibition was 37.2% (active).

Take `C/C=C(/C)C(=O)O[C@@H]1c2cc3c(c4c2[C@@]2(CO4)C(=O)C(OC)=C(OC)C=C2C[C@@H](C)[C@H]1C)OCO3`: the inhibition is -12.4% (inactive). For `O=C(c1ccccc1)N1CCC(CC2CC(c3ccc(Cl)cc3)=NO2)(C(=O)NCC2CCCCC2)CC1` (stereo unspecified), the inhibition was -0.8% (inactive).

For the compound `Cc1cc(NC(=O)c2cnn3cccnc23)n(-c2ccccc2)n1`, the inhibition is -5.01% (inactive). As for `CC(C)n1cnc2c(Nc3cccc(Cl)c3)nc(N(CCO)CCCO)nc21`, the inhibition was -2.33% (inactive). On to `COc1ccccc1Nc1nc(N)nc(CSC(=S)N2CCOCC2)n1`, for which the inhibition was 68.3% (inactive). With `CCN(CC)CCCNC(=O)c1cc2c(=O)[nH]c3ccc(C)cc3c2s1`, the inhibition is -4.39% (inactive). Regarding `CCCNC(=O)N1CCC(c2ccc3c(c2)OCO3)CC1`, the inhibition was -2.98% (inactive). The result for `CCC(NC(=O)c1ccccc1NC(=O)c1ccccc1)C(=O)NNC(=O)CSc1nc2ccccc2o1` (stereo unspecified) reads 23.3% (active); that for `Cc1ccc(S(=O)Cc2ccc(C(=O)N3CCN(C4CCCCC4)CC3)o2)cc1` (stereo unspecified), -3.36% (inactive); that for `CC(C)(c1ccccc1)c1ccc(OCCN2CCCC2)cc1`, -9.76% (inactive). Turning to `Cc1nc2ccc(S(=O)(=O)N(C)CC(=O)NC(C)c3ccccc3)cc2s1` (stereo unspecified), the inhibition was -9.9% (inactive). Consider `O=C(Nc1ccccc1)c1ccc(NC(=O)c2cccs2)cc1`, for which the inhibition was -21.1% (inactive).
